# Results from PubChem BioAssay AID1159580 (chemical genetic matrix, 2015).
# Screen size: about 5,500 compounds; about 2,000 (36%) were called active. Inconclusive results (about 18%) are left out. Some of the results follow. Values without a mark were called inactive. Cut-off read from the data, not from the text of the source: active = normalized growth mostly below about 0.91 (no sharp cut-off); inconclusive = no clear call, values can overlap the other calls; inactive = mostly above about 0.92.
# Assay: chemical genetic growth profiling, strain panel (AID 1159580);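 note: tested at 20 µM; growth read once vehicle control cultures reached saturation at 30 °C; 1 = growth at the plate median or of vehicle wells; lower values mean less growth of the strain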
# Conditions: growth OD
structure (smiles),measurement,setting,value
O=C(OC[C@H]1O[C@H](OC(=O)c2cc(O)c(O)c(OC(=O)c3cc(O)c(O)c(O)c3)c2)[C@H](OC(=O)c2cc(O)c(O)c(OC(=O)c3cc(O)c(O)c(O)c3)c2)[C@@H](OC(=O)c2cc(O)c(O)c(OC(=O)c3cc(O)c(O)c(O)c3)c2)[C@@H]1OC(=O)c1cc(O)c(O)c(OC(=O)c2cc(O)c(O)c(O)c2)c1)c1cc(O)c(O)c(OC(=O)c2cc(O)c(O)c(O)c2)c1,normalized growth,"S. cerevisiae deletion strains, locus YJR075W, strain HOC1, hits give low values",0.104 (active)
same,normalized growth,"S. cerevisiae deletion strains, locus YKL009W, strain mrt4, hits give low values",0.125 (active)
same,normalized growth,"S. cerevisiae deletion strains, locus YKL068W, hits give low values",0.082 (active)
same,normalized growth,"S. cerevisiae deletion strains, locus YKL085W, strain MDH1 (second series), hits give low values",0.0765 (active)
same,normalized growth,"S. cerevisiae deletion strains, locus YKL085W, strain MDH1, hits give low values",0.0765 (active)
same,normalized growth,"S. cerevisiae deletion strains, locus YKL160W, strain elf1, hits give low values",0.761 (active)
same,normalized growth,"S. cerevisiae deletion strains, locus YKL190W, strain CNB1, hits give low values",0.0756 (active)
same,normalized growth,"S. cerevisiae deletion strains, locus YKR001C, strain vps1, hits give low values",0.101 (active)
same,normalized growth,"S. cerevisiae deletion strains, locus YKR026C, strain gcn3, hits give low values",1.03
same,normalized growth,"S. cerevisiae deletion strains, locus YKR091W, strain srl3, hits give low values",0.968
same,normalized growth,"S. cerevisiae deletion strains, locus YLL001W, strain dnm1, hits give low values",0.693 (active)
same,normalized growth,"S. cerevisiae deletion strains, locus YLL026W, hits give low values",0.689 (active)
same,normalized growth,"S. cerevisiae deletion strains, locus YLL041C, strain sdh2, hits give low values",0.951
same,normalized growth,"S. cerevisiae deletion strains, locus YLR027C, strain aat2, hits give low values",0.82 (active)
same,normalized growth,"S. cerevisiae deletion strains, locus YLR039C, strain RIC1, hits give low values",0.131 (active)
same,normalized growth,"S. cerevisiae deletion strains, locus YLR058C, strain SHM2, hits give low values",0.0679 (active)
same,normalized growth,"S. cerevisiae deletion strains, locus YLR102C, strain apc9, hits give low values",0.0965 (active)
same,normalized growth,"S. cerevisiae deletion strains, locus YLR113W, strain HOG1, hits give low values",1.08
same,normalized growth,"S. cerevisiae deletion strains, locus YLR221C, strain rsa3, hits give low values",0.785 (active)
same,normalized growth,"S. cerevisiae deletion strains, locus YLR258W, strain gsy2, hits give low values",0.807 (active)
same,normalized growth,"S. cerevisiae deletion strains, locus YLR262C, strain YPT6 (second series), hits give low values",0.596 (active)
same,normalized growth,"S. cerevisiae deletion strains, locus YLR262C, strain YPT6, hits give low values",0.149 (active)
same,normalized growth,"S. cerevisiae deletion strains, locus YLR268W, strain sec22, hits give low values",0.115 (active)
same,normalized growth,"S. cerevisiae deletion strains, locus YLR320W, strain mms22, hits give low values",0.777 (active)
same,normalized growth,"S. cerevisiae deletion strains, locus YLR330W, strain CHS5, hits give low values",0.0805 (active)
same,normalized growth,"S. cerevisiae deletion strains, locus YLR342W, strain FKS1 (second series), hits give low values",0.119 (active)
same,normalized growth,"S. cerevisiae deletion strains, locus YLR342W, strain FKS1, hits give low values",0.662 (active)
same,normalized growth,"S. cerevisiae deletion strains, locus YLR357W, strain rsc2, hits give low values",0.656 (active)
same,normalized growth,"S. cerevisiae deletion strains, locus YLR370C, strain arc18, hits give low values",0.334 (active)
same,normalized growth,"S. cerevisiae deletion strains, locus YLR371W, strain rom2, hits give low values",0.0958 (active)
same,normalized growth,"S. cerevisiae deletion strains, locus YLR384C, strain iki3, hits give low values",0.784 (active)
same,normalized growth,"S. cerevisiae deletion strains, locus YLR418C, strain cdc73, hits give low values",0.159 (active)
same,normalized growth,"S. cerevisiae deletion strains, locus YML016C, strain PPZ1, hits give low values",0.0844 (active)
same,normalized growth,"S. cerevisiae deletion strains, locus YML032C, strain rad52, hits give low values",0.103 (active)
same,normalized growth,"S. cerevisiae deletion strains, locus YML120C, strain ndi1, hits give low values",0.617 (active)
same,normalized growth,"S. cerevisiae deletion strains, locus YML124C, strain tub3, hits give low values",0.0933 (active)
same,normalized growth,"S. cerevisiae deletion strains, locus YMR058W, strain fet3, hits give low values",0.901 (active)
same,normalized growth,"S. cerevisiae deletion strains, locus YMR078C, strain ctf18, hits give low values",0.106 (active)
same,normalized growth,"S. cerevisiae deletion strains, locus YMR125W, strain sto1, hits give low values",1.04
same,normalized growth,"S. cerevisiae deletion strains, locus YMR129W, hits give low values",0.921 (active)
same,normalized growth,"S. cerevisiae deletion strains, locus YMR205C, strain PFK2, hits give low values",0.721 (active)
same,normalized growth,"S. cerevisiae deletion strains, locus YMR223W, strain ubp8, hits give low values",0.0998 (active)
same,normalized growth,"S. cerevisiae deletion strains, locus YMR231W, strain pep5, hits give low values",0.148 (active)
same,normalized growth,"S. cerevisiae deletion strains, locus YMR263W, strain SAP30, hits give low values",0.0929 (active)
same,normalized growth,"S. cerevisiae deletion strains, locus YMR307W, strain GAS1, hits give low values",0.175 (active)
same,normalized growth,"S. cerevisiae deletion strains, locus YNL067W, strain RPL9B, hits give low values",0.0835 (active)
same,normalized growth,"S. cerevisiae deletion strains, locus YNL071W, strain lat1, hits give low values",0.88 (active)
same,normalized growth,"S. cerevisiae deletion strains, locus YNL128W, strain TEP1, hits give low values",0.0962 (active)
same,normalized growth,"S. cerevisiae deletion strains, locus YNL153C, strain GIM3, hits give low values",0.086 (active)
same,normalized growth,"S. cerevisiae deletion strains, locus YNL183C, strain NPR1, hits give low values",0.988
same,normalized growth,"S. cerevisiae deletion strains, locus YNL209W, strain ssb2, hits give low values",0.363 (active)
same,normalized growth,"S. cerevisiae deletion strains, locus YNL233W, strain BNI4, hits give low values",0.0934 (active)
same,normalized growth,"S. cerevisiae deletion strains, locus YNL248C, strain rpa49, hits give low values",0.922
same,normalized growth,"S. cerevisiae deletion strains, locus YNL250W, strain rad50, hits give low values",0.0969 (active)
same,normalized growth,"S. cerevisiae deletion strains, locus YNL271C, strain bni1, hits give low values",0.0916 (active)
same,normalized growth,"S. cerevisiae deletion strains, locus YNL298W, strain CLA4, hits give low values",0.0929 (active)
same,normalized growth,"S. cerevisiae deletion strains, locus YNL307C, strain MCK1, hits give low values",0.102 (active)
same,normalized growth,"S. cerevisiae deletion strains, locus YNL322C, strain KRE1 (second series), hits give low values",0.853 (active)
same,normalized growth,"S. cerevisiae deletion strains, locus YNL322C, strain KRE1, hits give low values",0.0735 (active)
same,normalized growth,"S. cerevisiae deletion strains, locus YNR049C, strain mso1, hits give low values",0.944
same,normalized growth,"S. cerevisiae deletion strains, locus YNR052C, strain pop2, hits give low values",0.0934 (active)
same,normalized growth,"S. cerevisiae deletion strains, locus YOL006C, strain TOP1, hits give low values",0.155 (active)
same,normalized growth,"S. cerevisiae deletion strains, locus YOL012C, strain htz1",0.275
same,normalized growth,"S. cerevisiae deletion strains, locus YOL147C, strain pex11, hits give low values",0.0861 (active)
same,normalized growth,"S. cerevisiae deletion strains, locus YOR001W, strain rrp6, hits give low values",0.663 (active)
same,normalized growth,"S. cerevisiae deletion strains, locus YOR061W, strain CKA2, hits give low values",0.065 (active)
same,normalized growth,"S. cerevisiae deletion strains, locus YOR069W, strain VPS5, hits give low values",0.0788 (active)
same,normalized growth,"S. cerevisiae deletion strains, locus YOR070C, strain gyp1, hits give low values",0.404 (active)
same,normalized growth,"S. cerevisiae deletion strains, locus YOR080W, strain dia2, hits give low values",0.349 (active)
same,normalized growth,"S. cerevisiae deletion strains, locus YOR083W, strain WHI5, hits give low values",0.695 (active)
same,normalized growth,"S. cerevisiae deletion strains, locus YOR106W, strain vam3, hits give low values",0.425 (active)
same,normalized growth,"S. cerevisiae deletion strains, locus YOR136W, strain idh2, hits give low values",0.108 (active)
same,normalized growth,"S. cerevisiae deletion strains, locus YOR144C, strain elg1, hits give low values",0.0856 (active)
same,normalized growth,"S. cerevisiae deletion strains, locus YOR184W, strain ser1, hits give low values",0.124 (active)
same,normalized growth,"S. cerevisiae deletion strains, locus YOR231W, strain MKK1, hits give low values",1.04
same,normalized growth,"S. cerevisiae deletion strains, locus YOR265W, strain rbl2, hits give low values",0.845 (active)
same,normalized growth,"S. cerevisiae deletion strains, locus YOR270C, strain vph1, hits give low values",0.438 (active)
same,normalized growth,"S. cerevisiae deletion strains, locus YOR290C, strain snf2, hits give low values",0.169 (active)
same,normalized growth,"S. cerevisiae deletion strains, locus YOR316C, strain cot1, hits give low values",0.0869 (active)
same,normalized growth,"S. cerevisiae deletion strains, locus YPL051W, strain arl3, hits give low values",0.565 (active)
same,normalized growth,"S. cerevisiae deletion strains, locus YPL055C, strain LGE1, hits give low values",0.103 (active)
same,normalized growth,"S. cerevisiae deletion strains, locus YPL078C, strain atp4, hits give low values",0.582 (active)
same,normalized growth,"S. cerevisiae deletion strains, locus YPL106C, strain sse1, hits give low values",0.829 (active)
same,normalized growth,"S. cerevisiae deletion strains, locus YPL240C, strain hsp82, hits give low values",0.889 (active)
same,normalized growth,"S. cerevisiae deletion strains, locus YPL241C, strain CIN2, hits give low values",0.0787 (active)
same,normalized growth,"S. cerevisiae deletion strains, locus YPL256C, strain CLN2, hits give low values",1.14
same,normalized growth,"S. cerevisiae deletion strains, locus YPR119W, strain clb2, hits give low values",0.0923 (active)
same,normalized growth,"S. cerevisiae deletion strains, locus YPR141C, strain kar3, hits give low values",0.096 (active)
same,normalized growth,"S. cerevisiae deletion strains, locus YPR163C, strain tif3, hits give low values",0.102 (active)
same,normalized growth,"S. cerevisiae deletion strains, locus YPR167C, strain met16, hits give low values",0.0927 (active)
same,normalized growth,"S. cerevisiae deletion strains, strain wtn01, hits give low values",0.0926 (active)
same,normalized growth,"S. cerevisiae strains, strain wild type, hits give low values",0.0831 (active)
